The results in this text go back to PubChem BioAssay (Tox21).

Values without a mark were called inactive. Inconclusive results are not listed. Calls of active or inactive are those of the source. Unless noted, the call rests on the fitted dose curve; in most records, active means well fitted curve in the direction sought with a large enough effect in the repeat runs; inconclusive means weak or mixed curves; inactive means no such curve, though single readings can be large; an effect the other way counts as inactive or inconclusive.

Assay [1] is described as follows: qHTS assay to identify small molecule antagonists of the sonic hedgehog signaling (Shh) pathway (AID 1259369; calls by dose curve; further: nearly all actives have a fitted effect of over 45% in size). An outline of the steps:
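Stable Gli1-Luc reporter NIH/3T3 clone; quantitative HTS in stimulated mode with conditioned medium. Luminescence measured after 24hr compound treatment at 37 C.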
(In qHTS, concentration-response curves come from the screen itself.)

Assay [2] concerns the target Estrogen receptor beta (Homo sapiens) (UniProt Q92731). In words: qHTS assay to identify small molecule agonists of the estrogen receptor beta (ER-beta) signaling pathway (AID 1259377; active means well fitted activation curve with a large enough effect in the signal ratio in the repeat runs, not every such curve was filed as active; the % refers to the signal ratio). An outline of the steps: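 Measured by fluorescence intensity from a B/G FRET beta-lactamase substrate (2 h, room temperature) in ER-beta-UAS-bla HEK293T cells treated with DMSO-dissolved compounds for 16 hr at 37C and 5% CO2.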

For assay [3] the target is unchanged. The experiment in a line: qHTS assay to identify small molecule antagonists of the estrogen receptor beta (ER-beta) signaling pathway (AID 1259378; active means well fitted inhibition curve with a large enough effect in the signal ratio in the repeat runs, not every such curve was filed as active; the % refers to the signal ratio; further: potency means the concentration at half of the fitted maximal effect). An outline of the steps: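 Antagonist mode: compounds added to beta-lactamase reporter HEK293T ER-beta-UAS cells stimulated with E2 (1nM final), 16 hr at 37C. LiveBLAzer B/G FRET substrate, 2 hours room temperature, fluorescence read-out.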

A short description of assay [4]: qHTS assay to identify small molecule agonists of the androgen receptor (AR) signaling pathway in the presence of an antagonist - cell viability counter screen (AID 1259379).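 Further: MDA-kb2 human breast cancer cells carrying an MMTV luciferase reporter; series mostly up to about 92 µM; nearly all actives have a fitted effect of over 25% in size.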 An outline of the steps:
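Nilutamide-containing (3.0uM final) MDA-kb2 cultures, 3,000 cells/well, were treated with compounds across 15 concentrations. After 16 hr at 37C with no CO2, cell viability was determined by CellTiter-Fluor fluorescence in the luciferase assay wells.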

The nature of assay [5]: qHTS assay to identify small molecule agonists of the estrogen receptor beta (ER-beta) signaling pathway - cell viability counter screen (AID 1259380). Further: nearly all actives have a fitted effect of over 30% in size. Further: potency means the concentration at half of the fitted maximal effect. An outline of the steps: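 Steps: plate ER-beta-UAS-bla HEK293T cells, rest 6 hr; add compounds in DMSO; incubate 16 hr at 37C, 5% CO2; add FRET substrate 2 hr; add CellTiter-Glo, wait 30 min at room temperature; read luminescence.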

A short description of assay [6]: qHTS assay to identify small molecule antagonists of the estrogen receptor beta (ER-beta) signaling pathway - cell viability counter screen (AID 1259382). Further: series mostly up to about 92 µM; nearly all actives have a fitted effect of over 55% in size. The method, boiled down: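 Viability is scored by CellTiter-Glo luminescence (30 min, room temperature) in ER-beta-UAS-bla HEK293T wells already read for reporter fluorescence. Compound exposure lasts 16 hr at 37C alongside 1nM 17-beta-estradiol in charcoal-stripped serum medium.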

The target in assay [7] is Estrogen receptor (Homo sapiens) (UniProt P03372). The experiment in a line: qHTS assay to identify small molecule agonists of the estrogen receptor alpha (ER-alpha) signaling pathway in the presence of an antagonist (AID 1259383; calls by dose curve; further: top concentration of the series differs between compounds; nearly all actives have a fitted effect of over 15% in size). The method, boiled down:
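Readout was ERE-driven luciferase luminescence in VM7Luc4E2 cells, which express full-length ER-alpha endogenously. Compounds were tested at 15 concentrations for 22hr alongside 10.0nM ICI-182,780 (final concentration).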

A short description of assay [8]: qHTS assay to identify small molecule agonists or antagonists of the thyroid stimulating hormone receptor (TSHR) signaling pathway - wild type cell line counter screen (AID 1259384; calls by dose curve). An outline of the steps:
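Counter screen in untransfected Hek293: compounds (15-point titration, triplicate) plus phosphodiesterase inhibitor Ro20-1724 added after 18 h plating; 30 min RT. Intracellular cAMP via competitive d2/cryptate immunoassay, 1 h incubation.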

The target of assay [9] is Thyrotropin receptor (Homo sapiens) (UniProt P16473). The experiment in a line: qHTS assay to identify small molecule antagonists of the thyroid stimulating hormone receptor (TSHR) signaling pathway (AID 1259385; calls by dose curve; further: nearly all actives have a fitted effect of over 20% in size; further: potency means the concentration at half of the fitted maximal effect). An outline of the steps:
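Antagonist mode: compound-treated TSHR-expressing HEK293 cells were stimulated with 1.5 ng/mL TSH (final) in presence of Ro20-1724 for 30 min at RT. HTRF cAMP detection after 1 h; each compound tested at 15 concentrations, triplicate.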

The nature of assay [10]: qHTS assay to identify small molecule agonists of the estrogen receptor alpha (ER-alpha) signaling pathway in the presence of an antagonist - cell viability counter screen (AID 1259386).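 Further: series mostly up to about 92 µM; cells exposed to compounds for 22 h at 37 °C before the viability read; nearly all actives have a fitted effect of over 30% in size.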 The method, boiled down:
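In this counter screen, compound effects on VM7Luc4E2 viability were tested in the presence of the antagonist ICI-182,780 at 10.0nM final. Compounds were dosed at 15 concentrations, exposure lasted 22hr, and the CellTiter-Fluor signal was read.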

In assay [11] the target is Progesterone receptor (Homo sapiens) (UniProt P06401). In words: qHTS assay to identify small molecule antagonists of the progesterone receptor (PR) signaling pathway (AID 1346795; active means well fitted inhibition curve with a large enough effect in the signal ratio in the repeat runs, not every such curve was filed as active; the % refers to the signal ratio). An outline of the steps:
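After 6 hr plating at 37C in 2% stripped-serum medium, PR-UAS-bla HEK293T cells got compounds, then 1 nM R5020. Sixteen hours later, LiveBLAzer substrate was applied for 2 hr at room temperature and fluorescence was recorded.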

Assay [12] is described as follows: qHTS assay to identify small molecule antagonists of the progesterone receptor (PR) signaling pathway - cell viability counter screen (AID 1346798). Further: nearly all actives have a fitted effect of over 50% in size. Further: potency means the concentration at half of the fitted maximal effect. The method, boiled down:
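Viability was determined by ATP-based luminescence (CellTiter-Glo) in PR-UAS-bla HEK293T cells cultured in 2% charcoal-stripped serum and incubated 16 hr with compounds under R5020 stimulation.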

Assay [13] is described as follows: qHTS assay to identify small molecule agonists of the progesterone receptor (PR) signaling pathway - cell viability counter screen (AID 1346799; calls by dose curve; further: nearly all actives have a fitted effect of over 45% in size; further: potency means the concentration at half of the fitted maximal effect). An outline of the steps: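 Viability was scored by ATP luminescence (CellTiter-Glo, 30 min, room temperature) in the same wells used for the reporter readout, after 16 hr compound exposure of PR-UAS-bla HEK293T cells.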

A short description of assay [14]: qHTS assay to identify small molecule antagonists of the TGF-beta/Smad signaling pathway - cell viability counter screen (AID 1346824). Further: nearly all actives have a fitted effect of over 50% in size. An outline of the steps: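 Cytotoxicity counter-screen run in the same wells as the beta-lactamase Smad reporter read: CellTiter-Glo luminescence after 30 min at room temperature. HEK 293T SBE-bla cells had 5 hr compound exposure at 37 C with TGF-beta1 (0.25 ng/mL stock).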

Assay [15] is described as follows: qHTS assay to identify small molecule agonists of the TGF-beta/Smad signaling pathway - cell viability counter screen (AID 1346829). Further: top concentration of the series differs between compounds; nearly all actives have a fitted effect of over 45% in size. An outline of the steps: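 Here the cytotoxicity of library compounds is measured in SBE-bla HEK 293T cells treated for 5 hr, using CellTiter-Glo added to wells already read for the beta-lactamase reporter.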
A short description of assay [16]: qHTS assay to identify small molecule agonists of the TGF-beta/Smad signaling pathway (AID 1346859; active means well fitted activation curve with a large enough effect in the signal ratio in the repeat runs, not every such curve was filed as active; the % refers to the signal ratio; further: series mostly up to about 77 µM). An outline of the steps:
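Dual-wavelength fluorescence (460/530 nm emission) quantified beta-lactamase expression under the Smad binding element in HEK 293T cells following 5 hr compound treatment at 37 C.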

The target in assay [17] is Thyrotropin-releasing hormone receptor (Homo sapiens) (UniProt P34981). In words: qHTS assay to identify small molecule antagonists of the thyrotropin-releasing hormone receptor (TRHR) signaling pathway (AID 1346877; active means well fitted inhibition curve with a large enough effect in the repeat runs, not every such curve was filed as active; further: series mostly up to about 51 µM). An outline of the steps:
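Kinetic fluorescence (3 min, 1 s resolution) following stimulation with TRH at 1 nM final; HEK293 cells bearing human TRHR; 5 min compound preincubation at RT; concentration-response over 15 points, triplicates.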

Assay [18] shares this target. In words: qHTS assay to identify small molecule agonists of the thyrotropin-releasing hormone receptor (TRHR) signaling pathway (AID 1346891; calls by dose curve;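 further: HEK293 cells expressing TRHR with calcium dye readout; series mostly up to about 58 µM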). The method, boiled down: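 Kinetic fluorescence (3 min, 1 s intervals) reported intracellular calcium after compound transfer onto TRHR-Hek293 cells pre-loaded with dye for 2 h at 37 °C.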
For assay [19], the target named is Progesterone receptor (Homo sapiens) (UniProt P06401). In words: qHTS assay to identify small molecule agonists of the progesterone receptor (PR) signaling pathway (AID 1346784; calls by dose curve; further: nearly all actives have a fitted effect of over 30% in size). The method, boiled down:
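The screen uses PR-UAS-bla HEK 293T cells in charcoal-stripped serum (2%). Compounds are applied for 16 hr at 37C after a 6 hr pre-incubation, and reporter activity is detected with a FRET beta-lactamase substrate after 2 hr at room temperature.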

Sequence of Estrogen receptor (Homo sapiens) (P03372 whole entry, looked up): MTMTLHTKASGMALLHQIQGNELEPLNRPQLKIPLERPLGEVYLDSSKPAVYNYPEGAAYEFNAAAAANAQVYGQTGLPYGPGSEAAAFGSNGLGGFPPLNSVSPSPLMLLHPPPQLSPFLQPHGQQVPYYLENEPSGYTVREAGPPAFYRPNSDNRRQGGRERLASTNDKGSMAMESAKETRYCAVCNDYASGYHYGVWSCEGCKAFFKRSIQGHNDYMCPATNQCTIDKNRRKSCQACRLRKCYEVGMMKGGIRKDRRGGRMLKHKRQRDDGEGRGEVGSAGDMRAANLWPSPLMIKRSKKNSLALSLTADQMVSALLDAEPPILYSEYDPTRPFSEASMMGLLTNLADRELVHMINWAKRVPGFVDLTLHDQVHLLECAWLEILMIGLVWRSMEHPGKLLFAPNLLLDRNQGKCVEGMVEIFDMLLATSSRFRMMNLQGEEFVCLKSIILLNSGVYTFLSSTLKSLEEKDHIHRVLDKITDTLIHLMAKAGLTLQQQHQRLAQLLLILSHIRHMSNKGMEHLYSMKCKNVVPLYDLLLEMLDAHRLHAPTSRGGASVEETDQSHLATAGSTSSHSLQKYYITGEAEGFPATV
Sequence of Thyrotropin receptor (Homo sapiens) (P16473 whole entry, looked up): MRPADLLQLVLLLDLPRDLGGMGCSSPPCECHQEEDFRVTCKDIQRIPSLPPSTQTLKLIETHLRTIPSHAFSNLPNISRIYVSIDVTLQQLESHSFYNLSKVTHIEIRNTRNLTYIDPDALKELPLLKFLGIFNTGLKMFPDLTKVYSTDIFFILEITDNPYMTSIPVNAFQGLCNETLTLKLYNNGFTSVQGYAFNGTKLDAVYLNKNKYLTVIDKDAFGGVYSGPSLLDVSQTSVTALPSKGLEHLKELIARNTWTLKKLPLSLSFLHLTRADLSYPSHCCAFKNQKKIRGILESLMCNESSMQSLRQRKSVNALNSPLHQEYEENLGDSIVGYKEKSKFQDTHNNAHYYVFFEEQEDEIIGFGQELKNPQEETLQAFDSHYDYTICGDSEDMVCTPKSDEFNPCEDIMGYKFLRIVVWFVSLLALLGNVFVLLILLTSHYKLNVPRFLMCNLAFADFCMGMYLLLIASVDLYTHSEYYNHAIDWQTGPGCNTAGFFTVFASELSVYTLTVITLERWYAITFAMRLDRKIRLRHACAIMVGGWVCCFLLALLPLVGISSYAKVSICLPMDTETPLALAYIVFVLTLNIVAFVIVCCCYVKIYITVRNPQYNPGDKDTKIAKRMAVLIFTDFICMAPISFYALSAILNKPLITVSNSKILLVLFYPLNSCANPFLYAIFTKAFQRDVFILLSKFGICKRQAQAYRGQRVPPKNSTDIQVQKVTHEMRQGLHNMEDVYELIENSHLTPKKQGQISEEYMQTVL
Sequence of Progesterone receptor (Homo sapiens) (P06401 whole entry, looked up): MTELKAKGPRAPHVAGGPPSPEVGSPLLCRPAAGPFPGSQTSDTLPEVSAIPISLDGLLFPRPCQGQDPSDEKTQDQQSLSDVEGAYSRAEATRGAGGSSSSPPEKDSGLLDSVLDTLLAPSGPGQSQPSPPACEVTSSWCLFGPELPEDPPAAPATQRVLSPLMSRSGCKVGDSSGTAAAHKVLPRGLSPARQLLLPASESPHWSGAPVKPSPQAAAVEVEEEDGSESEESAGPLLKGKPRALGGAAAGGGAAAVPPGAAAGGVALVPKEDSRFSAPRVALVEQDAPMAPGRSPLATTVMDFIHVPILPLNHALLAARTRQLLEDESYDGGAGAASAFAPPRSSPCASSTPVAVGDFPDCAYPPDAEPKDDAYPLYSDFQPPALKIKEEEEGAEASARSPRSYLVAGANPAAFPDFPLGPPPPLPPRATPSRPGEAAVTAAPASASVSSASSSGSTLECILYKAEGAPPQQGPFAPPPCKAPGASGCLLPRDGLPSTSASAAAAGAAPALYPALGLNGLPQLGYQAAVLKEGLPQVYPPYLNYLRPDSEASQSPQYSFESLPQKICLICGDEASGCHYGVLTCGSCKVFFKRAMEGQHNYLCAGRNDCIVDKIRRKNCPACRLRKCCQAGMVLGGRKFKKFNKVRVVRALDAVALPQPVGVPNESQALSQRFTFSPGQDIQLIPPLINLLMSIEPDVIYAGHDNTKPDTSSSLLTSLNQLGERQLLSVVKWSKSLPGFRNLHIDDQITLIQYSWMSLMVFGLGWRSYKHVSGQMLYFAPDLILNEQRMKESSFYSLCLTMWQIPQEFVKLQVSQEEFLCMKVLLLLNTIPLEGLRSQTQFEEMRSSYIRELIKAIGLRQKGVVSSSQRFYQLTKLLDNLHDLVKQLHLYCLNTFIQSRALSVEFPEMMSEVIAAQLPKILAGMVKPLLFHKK
Sequence of Thyrotropin-releasing hormone receptor (Homo sapiens) (P34981 whole entry, looked up): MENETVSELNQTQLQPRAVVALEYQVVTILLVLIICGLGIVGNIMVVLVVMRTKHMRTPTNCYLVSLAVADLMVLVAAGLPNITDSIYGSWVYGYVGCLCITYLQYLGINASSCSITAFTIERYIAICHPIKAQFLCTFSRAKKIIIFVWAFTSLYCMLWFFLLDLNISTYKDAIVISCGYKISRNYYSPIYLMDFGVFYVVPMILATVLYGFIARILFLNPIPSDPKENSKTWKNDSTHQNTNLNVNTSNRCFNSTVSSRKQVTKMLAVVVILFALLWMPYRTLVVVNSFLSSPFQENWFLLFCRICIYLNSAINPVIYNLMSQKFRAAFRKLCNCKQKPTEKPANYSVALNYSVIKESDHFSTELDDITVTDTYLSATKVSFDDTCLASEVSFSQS
Sequence of Estrogen receptor beta (Homo sapiens) (Q92731 whole entry, looked up): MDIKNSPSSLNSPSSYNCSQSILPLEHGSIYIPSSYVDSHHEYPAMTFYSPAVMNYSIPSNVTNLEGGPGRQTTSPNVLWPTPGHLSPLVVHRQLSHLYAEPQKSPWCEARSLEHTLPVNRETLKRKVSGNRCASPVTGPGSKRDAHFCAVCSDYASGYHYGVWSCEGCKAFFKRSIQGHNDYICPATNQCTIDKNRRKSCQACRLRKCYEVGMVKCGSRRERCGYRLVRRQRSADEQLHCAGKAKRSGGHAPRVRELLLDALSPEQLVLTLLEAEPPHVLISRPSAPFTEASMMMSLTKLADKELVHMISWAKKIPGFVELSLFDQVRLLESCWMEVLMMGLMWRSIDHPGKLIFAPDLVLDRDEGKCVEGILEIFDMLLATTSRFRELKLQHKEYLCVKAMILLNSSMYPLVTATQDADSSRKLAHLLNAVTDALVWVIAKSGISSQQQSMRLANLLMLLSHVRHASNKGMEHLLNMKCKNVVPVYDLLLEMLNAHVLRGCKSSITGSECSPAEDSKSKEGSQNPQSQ

For the molecule `COc1ccc(C(=O)N2CCN(CC(=O)N3CCOCC3)CC2)cc1`, the Potency entry in [1], in assay [2], in assay [3], in assay [4], in assay [5] and in assay [6] was “inactive” in each case. For the same molecule, the Potency result in [7], in assay [8], in [9], in assay [10], in [11] and in assay [12] was “inactive” in each case. The Potency entry in assay [13], in assay [14], in assay [16] and in assay [18] was “inactive” throughout. Besides, the call in assay [15] and in [17] was inactive.

Consider `CCCCCCCCCCCCCCCCCCOS(=O)(=O)O`, for which the Potency result in assay [1], in assay [2], in assay [4], in [7], in assay [8] and in [10] was “inactive” each time. For the same molecule, the Potency entry in assay [19], in [11], in assay [14], in assay [16] and in assay [18] was “inactive” throughout. Further, the Potency is 48.6 µM (active) in [3]; 48.6 µM (active) in [5]; 68.6 µM (active) in [9]; 54.5 µM (active) in assay [12]; 48.6 µM (active) in assay [13]. In addition, the outcome in assay [15] and in assay [17] was inactive.

Turning to `CC(=O)c1cccc([N+](=O)[O-])c1`, the Potency entry in assay [1], in [2], in assay [3], in [4], in assay [5] and in assay [6] was “inactive” in each case. The Potency entry in assay [7], in assay [10], in assay [19], in [11], in assay [12] and in assay [13] was “inactive” each time. For the same molecule, the Potency result in [14], in assay [16] and in assay [18] was “inactive” throughout. Besides, the molecule was classed as inactive in assay [15] and in assay [17].

Take `CN1Cc2cc(C(=O)N3CCC(C4CCNCC4)CC3)ccc2NC(CC(=O)O)C1=O` (stereo not drawn): the Potency result in [1], in [2], in assay [3], in [4], in assay [5] and in [7] was “inactive” in each case. The Potency entry in [8], in [9], in [10], in [11], in assay [12] and in [13] was “inactive” in each case. The Potency result in [14], in assay [16] and in assay [18] was “inactive” in each case. Also, the outcome in [15] and in assay [17] was inactive.

Turning to `CCCCCCCCCOS(=O)(=O)O`, the Potency entry in assay [1], in [2], in assay [3], in assay [4], in [5] and in [6] was “inactive” each time. The Potency result in assay [7], in [8], in [9], in assay [10], in assay [19] and in assay [11] was “inactive” throughout. Moreover, the Potency entry in assay [13], in [14], in [16] and in [18] was “inactive” throughout. Also, in [15], the call was inactive.

Take `NCC(=O)CCC(=O)O`: the Potency result in assay [1], in assay [2], in assay [3], in assay [4], in assay [5] and in assay [6] was “inactive” each time. In addition, the Potency result in [7], in assay [8], in assay [10], in assay [11], in [13] and in assay [14] was “inactive” each time. Also, in assay [16], the Potency entry is “inactive”. The result in assay [15] was inactive.

Take `CCOCC(O)COc1ccc(NC(=O)CC[S+](C)C)cc1` (stereo not drawn): the Potency result in [1], in assay [2], in assay [3], in assay [4], in assay [5] and in assay [7] was “inactive” each time. The Potency entry in assay [8], in [10], in assay [19], in [11], in [12] and in assay [13] was “inactive” in each case. In addition, the Potency entry in [14], in assay [16] and in assay [18] was “inactive” throughout. For the same molecule, the result in [15] and in assay [17] was inactive.
